# Reference: PubChem BioAssay AID1159554 (Broad Institute, 2015)
# “And” between values parts separate entries of the source, which are not always exact repeats. Equal entries are not always repeated. Hit rate of the full screen: of about 94,000 compounds, about 2,100 (2.2%) were called active. No stated cut-off is given here; in the data, active means activity change below about -80%; inconclusive means no clear call, values can overlap the other calls; inactive means above that. For the sample, actives were picked, then their nearest neighbours and some compounds at random.
# Assay: P. falciparum Dd2 growth inhibitors, primary screen, SYBR Green fluorescence, single dose replicates (AID 1159554)
# Settings: 72 h, at 10 µM, active compounds read low
row,SMILES,activity change
1,COc1ccc2c3c([nH]c2c1)[C@@H](CO)N(C(=O)NC(C)C)CC31CN(C(=O)C2CCCC2)C1,12.7% (inactive)
2,COCC(=O)Nc1ccc2c(c1)OC[C@H](C)N(C)C[C@H](C)[C@@H](OC)CN(C)C2=O,26.8% (inactive)
3,C[C@@H]1CCCCO[C@@H](CN(C)S(=O)(=O)c2cn(C)cn2)[C@H](C)CN([C@H](C)CO)C(=O)c2cc(NS(=O)(=O)c3ccc(Cl)cc3)ccc2O1,-31.8% (inactive)
4,CO[C@H]1CN(C)C(=O)c2ccc(NC(C)=O)cc2OC[C@@H](C)N(C(=O)c2ccccn2)C[C@@H]1C,13.4% (inactive)
5,CCS(=O)(=O)N1CC2(CN(C(=O)c3ccc(F)cc3)[C@H](CO)c3c2c2ccc(OC)cc2n3C)C1,-2.54% (inactive)
6,CC(C)(C)[S@@](=O)N1Cc2cc(C(=O)O)nc(-c3cccc(-c4cccc(F)c4)c3)c2[C@H]1CCO,41.4% (inactive)
7,COc1ccccc1CNC(=O)C[C@H]1CC[C@@H]2[C@H](COC[C@H](O)CN2Cc2ccccc2)O1,6.62% (inactive)
8,CNC(=O)C[C@H]1CC[C@H]2[C@H](COc3ccc(NC(=O)c4cccc(F)c4)cc3C(=O)N2C)O1,1.45% (inactive) and 0.97% (inactive)
9,C[C@H]1CCCCO[C@@H](CN(C)C(=O)C2CCCCC2)[C@@H](C)CN([C@@H](C)CO)C(=O)c2cc(NS(=O)(=O)c3cccs3)ccc2O1,-83.8% (active)
10,CCC(=O)N1CC2(C1)CN(Cc1nccs1)[C@@H](CO)c1c2c2ccc(OC)cc2n1C,3.74% (inactive)
11,CCCc1cn(CC[C@H]2CC[C@@H](NC(=O)C3CCOCC3)[C@@H](CO)O2)nn1,-3.07% (inactive)
12,C[C@@H]1CCCCO[C@@H](CN(C)S(=O)(=O)c2cn(C)cn2)[C@H](C)CN([C@@H](C)CO)C(=O)c2cc(NC(=O)Nc3ccccc3)ccc2O1,-13.9% (inactive)
13,CC(C)(C)[S@@](=O)N1Cc2cc(C(=O)NCc3ccc4c(c3)OCO4)nc(-c3cccc(-c4ccccc4)c3)c2[C@H]1CCO,-48.4% (inactive)
14,C[C@@H]1CN([C@H](C)CO)S(=O)(=O)c2ccc(-c3ccccc3)cc2O[C@@H]1CN(C)CC1CC1,-40.4% (inactive)
15,CCCN(C)C[C@H]1OCCCC[C@@H](C)Oc2ccc(NC(=O)Nc3ccc(F)cc3)cc2C(=O)N([C@@H](C)CO)C[C@H]1C,-91.5% (active)
16,COc1cccc(C#Cc2cnc3c(c2)C(=O)N([C@H](C)CO)C[C@@H](C)[C@@H](CN(C)C(=O)C2CCC2)O3)c1,-84.4% (active)
17,CO[C@H]1CN(C)C(=O)c2ccc(NC(=O)C3CC3)cc2OC[C@@H](C)N(C)C[C@H]1C,24.8% (inactive)
18,Cc1ccc(S(=O)(=O)N(C)C[C@@H]2OCCCC[C@@H](C)Oc3ccc(NS(=O)(=O)c4ccccc4)cc3C(=O)N([C@H](C)CO)C[C@@H]2C)cc1,-57.4% (inactive)
19,COCC(=O)Nc1ccc2c(c1)OC[C@H](C)N(Cc1ccccc1)C[C@H](C)[C@@H](OC)CN(C)C2=O,-12.2% (inactive)
20,CCCNC(=O)N1C[C@H](C)[C@@H](OC)CN(C)C(=O)c2ccc(NC(=O)CC)cc2OC[C@@H]1C,52.7% (inactive)

row,SMILES,activity change
1,COc1ccc2c3c([nH]c2c1)[C@H](CO)N(C(=O)C1CCC1)CC31CCN(Cc2cccc(F)c2)CC1,-43.8% (inactive)
2,CC(=O)N(C)C[C@@H]1Oc2cc(C#Cc3ccccc3F)ccc2S(=O)(=O)N([C@@H](C)CO)C[C@@H]1C,-36.8% (inactive)
3,COc1cccc(CNC(=O)[C@@H]2[C@@H](CO)[C@@H]3Cn4c(ccc(-c5cccnc5)c4=O)[C@@H]3N2C)c1,8.71% (inactive)
4,COCC(=O)N1CCC2(CC1)CN(Cc1ccccc1Cl)[C@H](CO)c1c2c2ccc(OC)cc2n1C,-60.4% (inactive)
5,C[C@@H]1CN([C@H](C)CO)C(=O)c2cc(NC(=O)Nc3ccc(F)cc3)ccc2O[C@@H](C)CCCCO[C@H]1CN(C)Cc1ccc(Cl)c(Cl)c1,-77.2% (inactive)
6,Cc1ccc(S(=O)(=O)N2C[C@@H](O)COC[C@@H]3O[C@H](CC(=O)NCCCN(C)C)CC[C@H]32)cc1,-1.46% (inactive)
7,COc1cccc(-c2cn(CC[C@@H]3CC[C@@H](NC(C)=O)[C@@H](CO)O3)nn2)c1,-3.98% (inactive)
8,C[C@@H]1CCCCO[C@H](CN(C)C(=O)Nc2ccc(C(F)(F)F)cc2)[C@H](C)CN([C@H](C)CO)C(=O)c2cc(NC(=O)Nc3ccc(C(F)(F)F)cc3)ccc2O1,-80.3% (active)
9,CCCC(=O)Nc1ccc2c(c1)OC[C@@H](C)N(Cc1ccccc1F)C[C@@H](C)[C@H](OC)CN(C)C2=O,-88.8% (active)
10,COc1ccc2c3c(n(C)c2c1)[C@@H](CO)N(CC1CC1)CC31CN(C(=O)c2cccc(F)c2)C1,-33.2% (inactive)
11,C[C@@H]1CCCCO[C@H](CN(C)C(=O)Nc2cccc3ccccc23)[C@@H](C)CN([C@H](C)CO)C(=O)c2cc(NC(=O)Nc3ccc4c(c3)OCO4)ccc2O1,-49.2% (inactive)
12,COc1cccc(-c2ccc3n(c2=O)C[C@H]2[C@H](CO)[C@@H](C(=O)NC4CCCC4)[C@@H]3N2C)c1,2.57% (inactive)
13,COc1ccc(NC(=O)Nc2ccc3c(c2)C(=O)N([C@H](C)CO)C[C@@H](C)[C@H](CN(C)CC2CCCCC2)OCCCC[C@@H](C)O3)cc1,-85.2% (active)
14,C[C@@H]1CCCCO[C@H](CN(C)C(=O)Nc2cccc3ccccc23)[C@@H](C)CN([C@@H](C)CO)C(=O)c2cc(NC(=O)Nc3ccc(F)cc3)ccc2O1,-88.2% (active)
15,C[C@@H]1CN([C@@H](C)CO)C(=O)c2c(c3ccccc3n2C)-c2ccccc2CO[C@@H]1CN(C)S(=O)(=O)c1ccc(F)cc1,-60.8% (inactive)
16,CCCNC(=O)N1C[C@H]2[C@@H](c3ccccc31)[C@@H](CO)N2C(=O)NCCC,-1.9% (inactive)
17,Cc1ccccc1S(=O)(=O)N1CC(=O)N2[C@H](CO)[C@H](c3ccc(C#CC4CC4)cc3)[C@@H]2C1,-84.8% (active)
18,O=C(NC1CCCCC1)N[C@H]1CC[C@H](CCNS(=O)(=O)c2ccc(F)cc2)O[C@H]1CO,24.8% (inactive)
19,COc1ccc(S(=O)(=O)N(C)C[C@@H]2OCCCC[C@H](C)Oc3ccc(NC(=O)Nc4ccccc4)cc3C(=O)N([C@@H](C)CO)C[C@H]2C)cc1,-79.2% (inactive)
20,COc1ccc2c3c(n(C)c2c1)[C@@H](CO)N(Cc1ccccc1)CC31CN(C(=O)C2CC2)C1,-20.3% (inactive)
